Source: PubChem
LASV entry inh – qHTS for Inhibitors of binding or entry into cells for Lassa Virus | Lassa virus pseudotype entry inhibition, cell reporter | Potency, µM (top dose mostly 37.9 µM), without a hit: top-dose activity change, negative = inhibition, actives largely listed as inhibitors | 300,000 compounds, 1.2% hits; calls by dose curve; tested in HEK293 cells; note: potency is the fitted concentration of half-maximal effect; nearly all actives have a fitted effect of over 50% in size
HCMV inh – qHTS Assay for inhibitors of the human cytomegalovirus (HCMV); HFF cells, HCMV-luciferase reporter, 72 h; hits give low values; activity change, negative = inhibition, % at 57.5 µM; 410,000 compounds, 4.5% hits; AID 1259415, 2018; in the data active = activity change below about -60%; inconclusive = no clear call, values can overlap the other calls; inactive = above about -39%
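Compounds were evaluated in HFFs infected with an HCMV luciferase reporter virus (MOI 1 PFU/cell). Luciferase in lysates collected 72 h post infection served as the replication measure.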
FMDV antiviral – High Throughput Screening for Foot and Mouth Disease Virus Antivirals; Potency, µM (highest dose often 57.9 µM), for the others: top-dose activity change, negative = inhibition, most hits filed as inhibitors; 410,000 compounds, 1.2% hits; FMDV antiviral cell-based qHTS; AID 1159524, 2015; calls by dose curve; tested in HEK293T cells; note: read-out not given here; potency is the fitted concentration of half-maximal effect; nearly all actives have a fitted effect of over 45% in size
HCV inhibitor – qHTS Assay for Inhibitors of Hepatitis C Virus (HCV); Huh7.5.1 HCVcc-Cre infection, luciferase reporter, 44 h; Potency, µM (titrated, usually from 41.8 µM), without a hit: at the highest dose activity change, negative = inhibition, hits mostly inhibitors; 340,000 compounds, 3.4% hits; AID 651820, 2012; active = well fitted inhibition curve with a large enough effect; inconclusive = small, poorly fitted or top-dose-only effect, or another doubt; inactive = no such curve, though single readings can be large or run the other way; note: potency is the fitted concentration of half-maximal effect
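Reporter virus HCVcc-Cre (~0.5 moi) infects cells exposed to compound; seeding density 1,000 cells/well with 4 h settling beforehand. Luminescence, 15 sec read, taken 44 h post-infection following a 15 min RT substrate incubation.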
MARV entry inh – qHTS for inhibitors of binding or entry into cells for Marburg Virus; Marburg virus pseudotyped entry inhibition, cell reporter; Potency, µM (titrated, usually from 37.8 µM), for inactives: top-dose activity change, negative = inhibition, hits mostly inhibitors; 300,000 compounds, 1.8% hits; calls by dose curve; tested in HEK293 cells; note: potency is the fitted concentration of half-maximal effect
An asterisk follows results filed as active; u = inconclusive; x = no result given; ! = repeats disagree; [ ] = another dose, or the depositor's remark. The list is not random: actives were taken first. Their share in the collection is about 7.9%. % is set by controls: 0 for no effect and ±100 for the full control effect.

SMILES	LASV entry inh	HCMV inh	FMDV antiviral	HCV inhibitor	MARV entry inh
Cc1[nH]n(-c2ccc([N+](=O)[O-])cc2)c(=O)c1C=NCCc1c(C)[nH]c2ccccc12	7.6%	-10.4	25.1µM*	-2.7%	u
COc1ccc(S(=O)(=O)N(CC(=O)N2CCN(c3ccccc3)CC2)c2ccccc2)cc1	u	2.3	-21.5%	u	-0.4%
COc1ccc(N2CCN(c3ncnc4c3[nH]c3ccccc34)CC2)cc1	u	-91.7*	3.98µM*	5.62µM*	u
O=C(CN1CCN(S(=O)(=O)c2cc(Cl)ccc2Cl)CC1)Nc1cccc(F)c1	-7.8%[46.1 µM]	-19.3	-21.3%	x	x
O=C(Cn1c(=O)n(Cc2ccc3c(c2)OCO3)c(=O)c2ccc(C(=O)NC3CCCCC3)cc21)Nc1ccccc1F	-4.9%[46.1 µM]	-8.6	67.1%	x	9.3%[46.1 µM]
COc1ccccc1N1CCN(C(=O)c2cc3sccc3n2C)CC1	u	-76.3*	-24.7%	u	u
CC(C)c1ccc(C2C3=C(CC(C)(C)CC3=O)NC3=C2C(=O)c2ccccc23)cc1 (stereo not drawn)	u	-71.8*	-1.0%	11.2µM*	u
Cc1ncc(CO)c(/C=N/Nc2ccc(C(F)(F)F)cn2)c1O	u	-96.1*	6.0%	u	3.98µM*
CC(=O)c1ccc(N2CCN(C(=O)C3CCCN(c4ncnc5c4nc4n5CCCCC4)C3)CC2)cc1 (stereo not drawn)	u	8.6	-7.7%	u	u
Cc1cccc(N2CCn3c2nc2c3c(=O)n(CCCc3ccccc3)c(=O)n2C)c1	19.2%[46.1 µM]	-13.6	-5.3%	x	x
CN(Cc1ccccc1)C(=O)Cn1ncc2c3ccccc3n(Cc3cccc(Cl)c3)c2c1=O	12.9%[46.1 µM]	-12.1	27.5%	x	-3.9%[46.1 µM]
Cc1ccc(CCNC(=O)CN(c2ccc(C(C)C)cc2)S(=O)(=O)c2c(C)nn(C)c2C)cc1	u	-10.8	-21.5%	x	14.1%[46.1 µM]
COc1cc(/C=C2/SC(=S)N(Cc3ccccc3)C2=O)ccc1OS(C)(=O)=O	x	-68.9*	8.4%	u	x
CCN(CC(=O)Nc1c(C(=O)OC)[nH]c2ccc(C)cc12)c1ccc2c(c1)OCO2	-20.4%	-5.4	-24.8%	8.91µM*	-18.2%
CCc1cc2c(cc3c(=O)n(CC(=O)NC4CCC(C)CC4)ncn32)s1 (stereo not drawn)	x	-31.4	5.2%	x	-9.8%[46.1 µM]
CC[C@@]1(O)C(=O)OCc2c1cc1n(c2=O)Cc2cc3ccccc3nc2-1	u	x	-3.0%	x	0.0251µM*
Cc1cc(C)cc(NC(=O)/C(C#N)=C/c2cn(CC(=O)NCc3ccco3)c3ccccc23)c1	u	-85.0*	u	u	u
COCCn1nnnc1C(C(C)C)N(Cc1ccccc1)Cc1cc2cc(OC)ccc2[nH]c1=O (stereo not drawn)	u	-18.4	0.0%	u	-7.0%[46.1 µM]
NC(=O)CC(NC(=O)Cc1ccc(Br)cc1)c1ccc(NC2CCN(Cc3ccccc3)CC2)c([N+](=O)[O-])c1 (stereo not drawn)	x	-93.5*	9.3%	1.7%	x
Cc1onc(-c2c(F)cccc2Cl)c1C(=O)Nc1ccc(S(=O)(=O)N2CCOCC2)cc1	-26.4%	-69.2*	-18.4%	2.9%	u
N=NC(=O)c1ccccc1Nc1c(O)[nH]c2ccccc12	6.31µM*	73.2	u	-24.3%	u
CN(CCOc1ccc(Cl)cc1)C(=O)c1ccccc1SCC(=O)N1CCCC1	x	u	u	10µM*	x
CC(C)Cc1ccc(CN2CCCC(NC(=O)c3cccc(-n4cnnc4)c3)C2)cc1 (stereo not drawn)	-18.9%	-60.2*	u	u	u
COc1ccc(N(C)C(=O)c2oc(=O)c3ccccc3c2-c2ccc(C)cc2)c(OC)c1	u	-11.3	u	10µM*	-29.8%[46.1 µM]
CCOC(=O)N1CCN(c2nc(-c3ccc(OC)cc3)no2)CC1	-6.1%	u	2.6%	12.6µM*	8.8%
SMILES	LASV entry inh	HCMV inh	FMDV antiviral	HCV inhibitor	MARV entry inh
O=C(O)CCCn1cc(NC(=O)COc2ccccc2F)cn1	u	-14.7	10µM*!	5.4%	8.0%[46.1 µM]
COc1ccc2cc([C@H](C)C(=O)N(C)Cc3ccccc3N3CCCC3)ccc2c1	u	1.1	-22.2%	10µM*	u
C#CCOCCOCCOCCNc1nc(N2CCN(C(=O)CCCCCCCCCCNC(=O)[C@H](CCCCN)n3cc(C)nn3)CC2)nc(N2CCN(C(=O)CCCCCCCCCCNC(=O)[C@@H]([C@H](C)O)n3cc(C)nn3)CC2)n1	x	x	-12.6%	2.82µM*	x
COc1ccccc1CN(Cc1ccco1)c1cnc(S(C)(=O)=O)nc1C(=O)Nc1ccccc1Cl	-23.3%[46.1 µM]	4.3	-13.9%	x	u
O=C(CNCC1CCCCC1)Nc1ccccc1N1CCCCC1	15.9%	u	u	11.2µM*	-43.0%
Cc1cc2c(c(/C=C/C(=O)c3ccccc3)c1)OC1(C=C2)Oc2ccccc2C(=O)N1C (stereo not drawn)	u	-12.5	25.1µM*	12.6µM*	u
O=C(NC1CC(=O)N(c2ccc(F)cc2)C1)c1ccc2c(c1)OCO2 (stereo not drawn)	15.0%[46.1 µM]	-4.2	-6.2%	x	x
Cc1ccc(CCNC(=O)Cn2ncc3c(=O)oc4ccccc4c32)cc1	6.1%[46.1 µM]	-1.3	-11.6%	x	17.9%[46.1 µM]
Cc1nc2nc(SCC(=O)NC3CCC(C)CC3)nn2c(C)c1Cc1ccccc1 (stereo not drawn)	2.7%[46.1 µM]	3.5	-16.8%	x	x
CCc1cccc(C)c1Nc1c(-c2ccc(SC)cc2)nc2sccn12	8.3%[46.1 µM]	70.6	10.3%	x	u
O=C(c1ccco1)n1nc(-c2ccccc2)nc1NCc1ccc(F)cc1	-4.0%[46.1 µM]	6.0	15.8%	x	u
O=C1C2CCCN2C(c2ccccc2)N1c1ccc(F)cc1 (stereo not drawn)	x	-23.7	-20.3%	18.1%	1.0%
Cc1[nH]n(-c2ccc([N+](=O)[O-])cc2)c(=O)c1C=NCC1CCCO1 (stereo not drawn)	26.8%	108.3	29.3%	-12.1%	20.6%[46.1 µM]
O=C(c1ccc(S(=O)(=O)c2ccccc2)cc1)N1CCc2ccccc2C1	-15.4%	0.1	0.0%	-17.9%	u
COc1ccc(-n2c(=S)[nH]c3cc(C(=O)Nc4ccccc4OC)ccc3c2=O)c(OC)c1	6.31µM*	u	u	u	-28.1%[46.1 µM]
CNc1oc(-c2cccs2)nc1S(=O)(=O)c1ccccc1	x	-9.4	15.7%	-5.6%	0.6%[46.1 µM]
Brc1ccc2c(c1)C(OC1CN3CCC1CC3)c1ccccc1CS2 (stereo not drawn)	u	-26.6	-10.6%	31.6µM*	3.98µM*
COCCNC(=O)CSc1nc(-c2cc(OC)c(OC)c(OC)c2)[nH]c1-c1ccc(Cl)cc1	-0.3%[46.1 µM]	-31.9	10.5%	x	u
Cc1ccc(C)c(NC(=O)C(Cc2ccccc2)N2Cc3ccccc3C2=O)c1 (stereo not drawn)	-21.7%[46.1 µM]	-89.8*	u	x	x
Cc1c(/C=N/NC(=O)C(NC(=O)c2ccc3c(c2)OCO3)C(C)C)c2ccccc2n1C (stereo not drawn)	u	-80.2*	0.2%	11.2µM*	u
CCOc1ccc(CCNC(=O)c2cc3c(=O)n(CC)c4ccccc4c3s2)cc1OCC	4.7%[46.1 µM]	1.8	0.0%	x	27.0%[46.1 µM]
CSc1ncc(C(=O)N2CCN(c3cccc(Cl)c3)CC2)c(C)n1	8.0%[46.1 µM]	-14.3	-6.5%	x	x
